According to the supplement of paper PMC10849652:
The full data set covers some 8,800 targets. This sample favours those with a hit. About 0.5% of all pairs of compound and target were hits. Unmarked numbers belong to inactive results.

What was measured:
Test in all cases: log2 fold change, soluble protein after heating vs DMSO (PISA); higher = thermal stabilisation; K562 lysate, 10 uM; active = over 0.2 and 3.5 SD of the protein, either way, in both replicates (recomputed)
[1] = compound: CN1CC[C@H](c2c(O)cc(O)c3c(=O)cc(-c4ccccc4Cl)oc23)[C@H](O)C1 [alvocidib]
Procedure, shortened: (§1)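 K562 pellets were dounce-homogenised in PBS pH 7.4 with 1 mM MgCl2, and the crude extract at 1 mg/mL protein was treated with 10 μM compound for 30 min. Aliquots were heated for 3 min across 48°C-58°C, pooled, and brought to 0.5% NP-40 at 4°C; soluble protein was the supernatant after 21,000xg for 90 min. Soluble protein was quantified by TMTpro 16plex LC-MS/MS with channel sums equalised, and reported as log2 fold change in thermal stability against DMSO controls, with values from duplicates.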

[2] = compound: CN1CCc2c(c3ccccc3n2Cc2ccc(C(=O)NO)cc2)C1 [Tubastatin A]
Procedure, shortened: as §1

[3] = compound: CNC(=O)C1=CC=CC=C1NC2=NC(=NC=C2Cl)NC3=C(C=C(C=C3)N4CCOCC4)OC
Procedure, shortened: as §1

[4] = compound: CNC(=O)c1ccc(Nc2ncc(C(F)(F)F)c(NCc3nccnc3N(C)S(C)(=O)=O)n2)cc1 [defactinib]
Procedure, shortened: as §1

[5] = compound: CNc1nc(-c2ccc3c(N)n[nH]c3c2)cc(N2C[C@@H](C(=O)NC3CCCCC3)CC[C@H]2C)n1
Procedure, shortened: as §1

[6] = compound: COC(=O)N[C@@H](C)CNc1nccc(-c2cn(C(C)C)nc2-c2cc(Cl)cc(NS(C)(=O)=O)c2F)n1 [encorafenib]
Procedure, shortened: as §1

[7] = compound: COC(=O)[C@H](CCSC)NC(=O)C1=C(C=C(C=C1)NC[C@H](CS)N)C2=CC=CC=C2
Procedure, shortened: as §1

[8] = compound: COc1cc(Nc2ncc3c(n2)-c2ccc(Cl)cc2C(c2c(F)cccc2OC)=NC3)ccc1C(=O)O [alisertib]
Procedure, shortened: as §1

[9] = compound: COc1cc2nc(-c3cc(F)ccc3O)nc(N[C@@H]3CNC[C@H]3C(C)(C)O)c2cc1OC
Procedure, shortened: as §1

[10] = compound: COc1cc2ncnc(Nc3ccc(F)c(Cl)c3)c2cc1OCCCN1CCOCC1 [gefitinib]
Procedure, shortened: as §1

[11] = compound: CS(=O)(=O)CCNCc1ccc(-c2ccc3ncnc(Nc4ccc(OCc5cccc(F)c5)c(Cl)c4)c3c2)o1 [lapatinib]
Procedure, shortened: as §1

[12] = compound: CS(=O)(=O)N1CCN(Cc2cc3nc(-c4cccc5[nH]ncc45)nc(N4CCOCC4)c3s2)CC1 [pictilisib]
Procedure, shortened: as §1

[13] = compound: C[C@@H](Oc1cc(-c2cnn(C3CCNCC3)c2)cnc1N)c1c(Cl)ccc(F)c1Cl [crizotinib]
Procedure, shortened: as §1

[14] = compound: C[C@H](C1=CC=C(C=C1)C(=O)NC2=C3C=CNC3=NC=C2)N
Procedure, shortened: as §1

[15] = compound: C[C@H](Nc1ncnc2nc[nH]c12)c1cc2cccc(Cl)c2c(=O)n1-c1ccccc1 [duvelisib]
Procedure, shortened: as §1

[16] = compound: Cc1cc(Nc2cc(CN3CCOCC3)c3nc(C)c(Cc4ccc(Cl)cc4F)n3n2)n[nH]1 [gandotinib]
Procedure, shortened: as §1

[17] = compound: Cc1cc(Nc2cc(N3CCN(C)CC3)nc(Sc3ccc(NC(=O)C4CC4)cc3)n2)n[nH]1 [tozasertib]
Procedure, shortened: as §1

[18] = compound: Cc1ccc(-n2nc(C(C)(C)C)cc2NC(=O)Nc2ccc(OCCN3CCOCC3)c3ccccc23)cc1 [doramapimod]
Procedure, shortened: as §1

[19] = compound: Cc1ccc(NC(=O)c2ccc(CN3CC[C@H](N(C)C)C3)c(C(F)(F)F)c2)cc1Nc1nccc(-c2cncnc2)n1 [bafetinib]
Procedure, shortened: as §1

[20] = compound: Cc1cccc(CC(=O)N2CCc3c2ccc(-c2cn(C)c4ncnc(N)c24)c3F)n1
Procedure, shortened: as §1

Chain of UniProt Q9H4L5 (Q9H4L5 whole entry, looked up): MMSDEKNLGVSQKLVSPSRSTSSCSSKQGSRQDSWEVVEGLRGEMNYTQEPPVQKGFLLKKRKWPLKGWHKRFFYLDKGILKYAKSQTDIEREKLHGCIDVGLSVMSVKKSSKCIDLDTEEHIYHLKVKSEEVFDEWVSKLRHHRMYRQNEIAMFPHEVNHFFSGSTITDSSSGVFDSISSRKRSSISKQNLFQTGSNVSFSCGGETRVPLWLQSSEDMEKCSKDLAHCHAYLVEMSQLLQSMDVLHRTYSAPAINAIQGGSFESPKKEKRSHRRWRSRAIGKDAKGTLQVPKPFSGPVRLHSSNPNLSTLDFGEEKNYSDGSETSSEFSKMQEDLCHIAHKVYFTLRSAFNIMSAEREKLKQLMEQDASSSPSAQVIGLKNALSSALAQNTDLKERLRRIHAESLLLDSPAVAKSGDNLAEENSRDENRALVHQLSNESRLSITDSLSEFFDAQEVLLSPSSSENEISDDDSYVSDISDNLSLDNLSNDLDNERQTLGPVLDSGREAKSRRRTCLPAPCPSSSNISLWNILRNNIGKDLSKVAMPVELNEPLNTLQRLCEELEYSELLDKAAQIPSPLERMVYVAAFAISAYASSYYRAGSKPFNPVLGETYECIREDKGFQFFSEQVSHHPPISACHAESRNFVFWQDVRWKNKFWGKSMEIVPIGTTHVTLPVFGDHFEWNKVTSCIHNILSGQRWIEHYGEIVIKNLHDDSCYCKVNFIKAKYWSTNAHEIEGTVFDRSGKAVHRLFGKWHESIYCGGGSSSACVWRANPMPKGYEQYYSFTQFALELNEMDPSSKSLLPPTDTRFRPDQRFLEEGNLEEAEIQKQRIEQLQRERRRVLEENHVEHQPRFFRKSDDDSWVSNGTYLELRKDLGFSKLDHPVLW
Chain of UniProt P49757 (P49757 whole entry, looked up): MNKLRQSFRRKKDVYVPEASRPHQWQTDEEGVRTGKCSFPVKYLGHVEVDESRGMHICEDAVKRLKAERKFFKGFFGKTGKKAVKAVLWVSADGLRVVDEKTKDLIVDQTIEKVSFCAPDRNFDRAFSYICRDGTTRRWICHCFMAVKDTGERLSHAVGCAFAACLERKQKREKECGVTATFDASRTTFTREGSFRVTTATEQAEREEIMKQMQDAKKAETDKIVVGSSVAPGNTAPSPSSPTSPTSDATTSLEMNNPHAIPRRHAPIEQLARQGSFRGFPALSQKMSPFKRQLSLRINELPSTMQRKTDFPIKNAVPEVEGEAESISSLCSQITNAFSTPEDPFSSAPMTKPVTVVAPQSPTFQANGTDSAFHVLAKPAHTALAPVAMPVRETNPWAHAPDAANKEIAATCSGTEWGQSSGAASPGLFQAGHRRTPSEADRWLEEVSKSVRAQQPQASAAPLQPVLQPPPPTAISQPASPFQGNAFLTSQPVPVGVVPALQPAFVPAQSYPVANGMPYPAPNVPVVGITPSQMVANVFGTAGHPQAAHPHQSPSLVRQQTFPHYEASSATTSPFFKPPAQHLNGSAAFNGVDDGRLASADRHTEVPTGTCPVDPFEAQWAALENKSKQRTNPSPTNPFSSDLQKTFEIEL
Chain of UniProt Q8TE04 (Q8TE04 whole entry, looked up): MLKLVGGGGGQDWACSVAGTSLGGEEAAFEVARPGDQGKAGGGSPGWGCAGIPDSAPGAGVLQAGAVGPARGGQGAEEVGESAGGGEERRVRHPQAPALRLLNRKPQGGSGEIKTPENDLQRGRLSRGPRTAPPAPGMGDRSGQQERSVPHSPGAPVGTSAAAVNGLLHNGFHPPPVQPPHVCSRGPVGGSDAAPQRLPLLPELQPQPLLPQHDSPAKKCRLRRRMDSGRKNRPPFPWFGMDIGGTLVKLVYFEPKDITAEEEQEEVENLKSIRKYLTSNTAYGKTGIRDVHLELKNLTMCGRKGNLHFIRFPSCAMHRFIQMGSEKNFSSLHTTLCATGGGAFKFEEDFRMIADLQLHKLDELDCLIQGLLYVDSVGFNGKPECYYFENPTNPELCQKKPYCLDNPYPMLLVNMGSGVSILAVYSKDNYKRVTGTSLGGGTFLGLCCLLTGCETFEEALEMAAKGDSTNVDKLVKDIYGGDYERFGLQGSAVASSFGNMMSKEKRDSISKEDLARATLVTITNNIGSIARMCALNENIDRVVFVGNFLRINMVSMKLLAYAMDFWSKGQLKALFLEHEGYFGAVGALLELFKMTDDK
Chain of UniProt P28331 (P28331 whole entry, looked up): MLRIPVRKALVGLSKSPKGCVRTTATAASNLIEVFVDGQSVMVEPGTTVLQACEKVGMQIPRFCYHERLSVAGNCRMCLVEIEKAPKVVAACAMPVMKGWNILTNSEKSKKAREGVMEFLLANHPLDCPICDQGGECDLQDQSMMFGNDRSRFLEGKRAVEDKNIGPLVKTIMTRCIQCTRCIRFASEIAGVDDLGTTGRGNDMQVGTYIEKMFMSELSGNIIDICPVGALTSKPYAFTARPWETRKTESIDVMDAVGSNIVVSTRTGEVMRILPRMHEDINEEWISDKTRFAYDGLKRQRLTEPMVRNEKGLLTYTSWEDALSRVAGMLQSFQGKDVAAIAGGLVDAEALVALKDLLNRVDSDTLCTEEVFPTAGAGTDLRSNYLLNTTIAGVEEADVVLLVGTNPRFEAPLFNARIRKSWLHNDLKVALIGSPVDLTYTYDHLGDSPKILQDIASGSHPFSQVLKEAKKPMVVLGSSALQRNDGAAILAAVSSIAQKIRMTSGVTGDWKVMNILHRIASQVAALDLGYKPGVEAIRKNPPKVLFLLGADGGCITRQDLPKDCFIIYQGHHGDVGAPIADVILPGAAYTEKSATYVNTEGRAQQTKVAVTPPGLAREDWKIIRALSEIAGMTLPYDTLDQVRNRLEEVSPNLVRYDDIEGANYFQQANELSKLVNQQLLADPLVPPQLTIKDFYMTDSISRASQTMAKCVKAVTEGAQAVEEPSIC
Chain of UniProt Q15653 (Q15653 whole entry, looked up): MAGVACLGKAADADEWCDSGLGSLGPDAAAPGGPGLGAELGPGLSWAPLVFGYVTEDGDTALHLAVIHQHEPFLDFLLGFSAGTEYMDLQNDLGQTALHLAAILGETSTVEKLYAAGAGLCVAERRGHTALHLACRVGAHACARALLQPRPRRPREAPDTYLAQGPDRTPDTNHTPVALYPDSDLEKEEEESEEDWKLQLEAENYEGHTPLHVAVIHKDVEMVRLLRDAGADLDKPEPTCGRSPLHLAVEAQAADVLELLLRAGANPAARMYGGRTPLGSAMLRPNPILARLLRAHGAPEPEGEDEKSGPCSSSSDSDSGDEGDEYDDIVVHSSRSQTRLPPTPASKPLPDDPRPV
Chain of UniProt Q147X3 (Q147X3 whole entry, looked up): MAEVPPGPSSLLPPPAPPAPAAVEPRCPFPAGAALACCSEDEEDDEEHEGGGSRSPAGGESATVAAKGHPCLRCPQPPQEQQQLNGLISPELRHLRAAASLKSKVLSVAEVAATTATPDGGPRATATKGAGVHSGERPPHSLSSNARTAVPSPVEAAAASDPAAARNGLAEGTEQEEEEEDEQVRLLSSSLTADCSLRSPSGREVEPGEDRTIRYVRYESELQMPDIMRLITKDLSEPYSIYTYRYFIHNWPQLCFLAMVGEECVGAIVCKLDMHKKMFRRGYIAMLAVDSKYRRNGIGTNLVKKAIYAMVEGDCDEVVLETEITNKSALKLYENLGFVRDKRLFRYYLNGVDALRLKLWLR
Chain of UniProt O60313 (O60313 whole entry, looked up): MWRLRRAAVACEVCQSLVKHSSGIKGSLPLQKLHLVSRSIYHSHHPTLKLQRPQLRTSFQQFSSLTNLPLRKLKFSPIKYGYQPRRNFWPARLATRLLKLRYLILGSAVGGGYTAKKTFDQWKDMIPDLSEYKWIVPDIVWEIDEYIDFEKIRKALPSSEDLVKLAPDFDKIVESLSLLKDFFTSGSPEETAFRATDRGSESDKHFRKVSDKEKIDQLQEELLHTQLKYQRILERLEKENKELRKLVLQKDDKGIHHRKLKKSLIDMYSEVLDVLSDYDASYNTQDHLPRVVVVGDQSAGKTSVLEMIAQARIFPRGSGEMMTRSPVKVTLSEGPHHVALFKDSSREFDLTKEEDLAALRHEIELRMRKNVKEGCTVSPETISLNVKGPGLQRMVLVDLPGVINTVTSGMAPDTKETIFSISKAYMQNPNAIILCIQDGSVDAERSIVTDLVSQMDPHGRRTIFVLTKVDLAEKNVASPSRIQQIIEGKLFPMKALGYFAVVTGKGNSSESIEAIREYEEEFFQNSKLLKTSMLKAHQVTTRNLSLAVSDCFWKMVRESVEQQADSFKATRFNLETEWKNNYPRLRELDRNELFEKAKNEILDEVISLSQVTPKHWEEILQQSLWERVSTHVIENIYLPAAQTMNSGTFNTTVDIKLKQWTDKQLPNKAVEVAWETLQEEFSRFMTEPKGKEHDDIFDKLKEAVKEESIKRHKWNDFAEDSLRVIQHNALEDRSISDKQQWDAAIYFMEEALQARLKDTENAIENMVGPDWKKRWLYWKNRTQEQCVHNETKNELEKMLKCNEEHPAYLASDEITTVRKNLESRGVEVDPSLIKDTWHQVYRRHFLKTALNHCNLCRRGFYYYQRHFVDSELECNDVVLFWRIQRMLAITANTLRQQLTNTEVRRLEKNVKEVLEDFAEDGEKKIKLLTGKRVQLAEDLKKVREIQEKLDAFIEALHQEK
Chain of UniProt Q9BPZ3 (Q9BPZ3 whole entry, looked up): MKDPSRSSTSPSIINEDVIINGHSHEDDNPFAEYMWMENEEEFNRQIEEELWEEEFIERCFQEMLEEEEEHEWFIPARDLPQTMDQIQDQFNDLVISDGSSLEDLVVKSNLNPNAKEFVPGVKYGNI
Chain of UniProt Q15102 (Q15102 whole entry, looked up): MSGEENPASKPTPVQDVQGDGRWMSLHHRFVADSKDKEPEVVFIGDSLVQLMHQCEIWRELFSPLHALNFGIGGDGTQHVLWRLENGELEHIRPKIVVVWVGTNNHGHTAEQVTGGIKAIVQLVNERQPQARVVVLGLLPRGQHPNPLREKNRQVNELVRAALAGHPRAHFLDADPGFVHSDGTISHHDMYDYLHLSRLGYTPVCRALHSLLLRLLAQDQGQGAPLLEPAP

| Target | log2 fold change [1] | log2 fold change [2] | log2 fold change [3] | log2 fold change [4] | log2 fold change [5] | log2 fold change [6] | log2 fold change [7] | log2 fold change [8] | log2 fold change [9] | log2 fold change [10] | log2 fold change [11] | log2 fold change [12] | log2 fold change [13] | log2 fold change [14] | log2 fold change [15] | log2 fold change [16] | log2 fold change [17] | log2 fold change [18] | log2 fold change [19] | log2 fold change [20] |
| --- | --- | --- | --- | --- | --- | --- | --- | --- | --- | --- | --- | --- | --- | --- | --- | --- | --- | --- | --- | --- |
| NUP188 (UniProt Q5SRE5) | 0.004 | -0.049 | -0.018 | 0.038 | -0.016 | -0.045 | 0.043 | -0.007 | 0.025 | 0.011 | -0.063 | -0.04 | -0.05 | -0.024 | 0.004 | -0.127 | -0.012 | -0.034 | -0.031 | 0.039 |
| NFKBIB (UniProt Q15653) | -0.146 | -0.077 | 0.053 | -0.007 | -0.006 | 0.006 | 0.06 | 0 | -0.031 | 0.064 | 0.093 | -0.011 | -0.055 | -0.36 (active) | 0.004 | 0.095 | -0.024 | 0.024 | -0.049 | 0.127 |
| NDUFS1 isoform 2 (UniProt P28331) | 0.008 | -0.018 | -0.024 | 0.028 | 0.014 | -0.011 | 0.05 | 0.03 | -0.025 | -0.001 | 0.023 | -0.014 | 0.034 | 0.009 | -0.01 | -0.006 | 0.03 | 0.024 | -0.013 | -0.006 |
| NUMB (UniProt P49757) | -0.021 | -0.125 | -0.028 | -0.02 | 0.026 | 0.094 | 0.013 | -0.031 | -0.007 | 0.052 | 0.033 | 0.023 | 0.02 | -0.057 | 0.029 | 0.097 | 0.047 | 0.125 | -0.069 | 0.038 |
| MSH3 (UniProt P20585) | 0.021 | -0.004 | 0.008 | 0.023 | 0.057 | 0.02 | -0.013 | -0.027 | 0.006 | -0.012 | -0.021 | -0.005 | -0.004 | -0.018 | -0.001 | -0.019 | 0.021 | 0.019 | -0.003 | 0.028 |
| NAA30 (UniProt Q147X3) | -0.03 | 0.051 | -0.023 | 0.002 | 0.023 | -0.032 | 0.008 | 0.039 | -0.066 | 0.015 | -0.021 | -0.028 | -0.01 | -0.025 | -0.037 | 0.012 | 0.015 | -0.028 | 0.042 | 0.06 |
| PAFAH1B3 (UniProt Q15102) | 0.005 | -0.067 | 0.019 | 0.065 | -0.017 | -0.016 | 0.212 (active) | 0.058 | -0.022 | -0.02 | -0.034 | -0.024 | -0.01 | -0.016 | -0.024 | -0.001 | 0.054 | 0 | 0.048 | -0.001 |
| MVB12A (UniProt Q96EY5) | -0.019 | -0.221 | -0.009 | 0.056 | 0.037 | -0.015 | -0.012 | -0.011 | -0.035 | -0.055 | 0.012 | -0.027 | -0.025 | 0 | -0.04 | -0.031 | -0.046 | 0.012 | -0.015 | -0.031 |
| PANK1 (UniProt Q8TE04) | 0.002 | 0.025 | 0.051 | -0.082 | -0.076 | 0.312 | 0.173 | 0.001 | -0.096 | 0.072 | -0.008 | 0.151 | -0.018 | 0.106 | 0.099 | -0.31 (active) | 0.069 | 0.041 | -0.062 | -0.253 |
| PAIP2 (UniProt Q9BPZ3) | 0.009 | 0.045 | -0.03 | -0.056 | 0.037 | -0.092 | 0.071 | -0.038 | -0.049 | -0.019 | 0.013 | -0.036 | 0.021 | -0.008 | -0.04 | 0.022 | 0.035 | 0.043 | 0.073 | 0.02 |
| OPA1 isoform 2 (UniProt O60313) | 0.012 | 0.038 | -0.032 | -0.013 | -0.042 | -0.017 | 0.053 | 0.03 | -0.041 | -0.003 | -0.017 | 0.002 | -0.096 | -0.013 | -0.002 | -0.248 (active) | 0.03 | 0.023 | -0.073 | 0.048 |
| OSBPL3 isoform 2 (UniProt Q9H4L5) | -0.013 | -0.161 | 0.056 | -0.11 | -0.033 | 0.03 | 0.052 | -0.043 | -0.002 | 0.206 | 0.073 | -0.039 | 0.014 | -0.045 | 0.03 | -0.052 | -0.005 | 0.107 | 0.269 | 0.035 |
| NCAPD3 (UniProt P42695) | -0.006 | -0.224 | 0.017 | 0.017 | 0.013 | 0.037 | -0.018 | -0.017 | 0 | -0.002 | -0.015 | -0.009 | -0.065 | -0.013 | -0.004 | -0.099 | -0.013 | 0.02 | -0.024 | 0.047 |
| NLRP2 (UniProt Q9NX02) | 0.034 | -0.227 | 0 | 0.024 | -0.044 | 0.034 | -0.239 (active) | -0.025 | 0 | -0.012 | 0.004 | -0.025 | -0.029 | 0.091 | 0.005 | -0.049 | 0.005 | 0.051 | -0.023 | -0.018 |
| NUDT5 (UniProt Q9UKK9) | -0.137 | 0.052 | -0.01 | 0.072 | -0.018 | 0.034 | 0.006 | 0.004 | 0.003 | -0.002 | 0.003 | -0.036 | 0.007 | -0.299 (active) | 0.051 | 0.211 | -0.018 | -0.015 | -0.016 | 0.212 |
| OCRL (UniProt Q01968) | -0.002 | -0.105 | 0.074 | 0.123 | -0.051 | 0.045 | -0.006 | 0.016 | -0.082 | 0.049 | 0.008 | -0.029 | -0.047 | -0.029 | -0.013 | -0.009 | 0 | 0.033 | 0.001 | 0.047 |
